The values below come from PubChem BioAssay (Tox21).

The structures appear in SMILES notation. Records with an inconclusive call do not appear. Calls of active or inactive are those of the source. Calls follow the shape of the dose curve; as a rule, active = well fitted curve in the direction sought with a large enough effect in the repeat runs; inconclusive = weak or mixed curves; inactive = no such curve, though single readings can be large; an effect the other way counts as inactive or inconclusive.
% is scaled to controls: 0 for no effect and ±100 for the full control effect.
Also: nearly all actives have a fitted effect of over 50% in size.

Sequence of Voltage-gated inwardly rectifying potassium channel KCNH2 (Homo sapiens) (Q12809 whole entry, looked up): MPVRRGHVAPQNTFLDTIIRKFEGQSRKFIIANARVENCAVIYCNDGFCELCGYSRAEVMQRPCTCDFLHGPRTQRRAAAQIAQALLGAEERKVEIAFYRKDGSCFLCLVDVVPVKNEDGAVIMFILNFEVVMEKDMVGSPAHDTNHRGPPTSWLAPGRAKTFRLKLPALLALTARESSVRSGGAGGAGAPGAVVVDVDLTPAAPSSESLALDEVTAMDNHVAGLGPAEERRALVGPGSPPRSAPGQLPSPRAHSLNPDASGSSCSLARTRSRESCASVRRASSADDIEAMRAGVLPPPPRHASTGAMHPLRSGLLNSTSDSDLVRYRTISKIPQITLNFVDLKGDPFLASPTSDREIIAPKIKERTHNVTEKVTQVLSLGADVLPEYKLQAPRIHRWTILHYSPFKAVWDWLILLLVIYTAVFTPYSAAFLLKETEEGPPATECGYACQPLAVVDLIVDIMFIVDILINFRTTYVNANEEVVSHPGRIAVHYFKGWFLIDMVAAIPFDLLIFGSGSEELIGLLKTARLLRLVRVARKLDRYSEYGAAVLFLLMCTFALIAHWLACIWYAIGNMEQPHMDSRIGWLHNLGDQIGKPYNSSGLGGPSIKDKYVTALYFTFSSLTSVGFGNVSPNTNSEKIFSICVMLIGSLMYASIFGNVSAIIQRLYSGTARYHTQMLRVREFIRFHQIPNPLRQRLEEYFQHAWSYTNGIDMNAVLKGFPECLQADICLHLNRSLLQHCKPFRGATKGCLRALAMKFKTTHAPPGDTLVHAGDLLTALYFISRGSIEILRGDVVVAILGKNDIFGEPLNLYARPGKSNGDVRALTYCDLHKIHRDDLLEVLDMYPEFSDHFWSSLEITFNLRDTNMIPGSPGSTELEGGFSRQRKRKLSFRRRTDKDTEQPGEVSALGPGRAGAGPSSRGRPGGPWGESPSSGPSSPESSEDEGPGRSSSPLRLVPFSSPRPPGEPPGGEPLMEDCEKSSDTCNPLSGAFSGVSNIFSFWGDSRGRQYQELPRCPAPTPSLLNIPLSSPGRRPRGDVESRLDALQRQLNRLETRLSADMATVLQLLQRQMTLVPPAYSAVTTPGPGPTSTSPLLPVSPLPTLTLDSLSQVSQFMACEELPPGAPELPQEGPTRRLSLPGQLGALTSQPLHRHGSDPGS

For the first assay, the target named is Voltage-gated inwardly rectifying potassium channel KCNH2 (Homo sapiens) (UniProt Q12809). Description: Human Ether-a-go-go-Related Gene (hERG) channel small molecule antagonists: fluorescence cell-based qHTS assay (AID 1671200).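 Also: hERG-expressing U2OS cells given a thallium stimulus after FluxOR II dye loading.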 Particulars: hERG-U2OS cells, FluxOR thallium flux fluorescence; series mostly up to 76.8 µM; activity change, negative = inhibition: at the top concentration. In a few lines:
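Channel function was assessed by thallium flux. Cells seeded the previous day and kept at 37 C took up FluxOR II dye over 1 h in the dark at room temperature, then sat another 10 min before stimulation.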
`CCO[Si](CCCS)(OCC)OCC`: the “activity change, negative = inhibition” value was 5.69% (inactive). Same read-out and setting: under `CCCCN` stands 0.264% [at 35.3 µM] (inactive); under `O=C(O)c1cc(Cl)cc([N+](=O)[O-])c1Cl`, 0.633% (inactive).

As for `CC(C)(C)OC(=O)c1ccc(O)cc1`, the “activity change, negative = inhibition” value is 0.349% (inactive). The same measure, in the same setting: next, `Oc1cn2c(n1)Nc1ccc(Cl)c(Cl)c1C2`: -1.03% [at 15.8 µM] (inactive); `NCCN1CCOCC1`: 1.55% (inactive). On the same count and under the same terms, under `COCCOC(=O)C1=C(C)NC(C)=C(C(=O)OC(C)C)C1c1cccc([N+](=O)[O-])c1` (stereo not given) stands 2.22% [at 35.3 µM] (inactive); under `COCCOCCOCCOCCO`, 3.91% (inactive); under `Cc1ccc(C=O)cc1C`, 9.96% (inactive). The same measure, in the same setting: next, `CCCCCCCCCC(C)=O`: -6.3% (inactive); `O=C(NCC(O)CO)c1c(I)c(C(=O)NCC(O)CO)c(I)c(N(CCO)C(=O)CO)c1I` (stereo not given): 1.79% [at 35.3 µM] (inactive). As to `CC(=O)NCc1c(I)c(NC(C)=O)c(I)c(C(=O)O)c1I`, the “activity change, negative = inhibition” value is 1.26% [at 35.3 µM] (inactive).

For the compound `Cc1ccccc1OCC(O)CO` (stereo not given), the “activity change, negative = inhibition” value is 12.5% [at 35.3 µM] (inactive). Consider `CC(C)(C)c1nnc(NS(=O)(=O)c2ccc(N)cc2)s1`, for which the “activity change, negative = inhibition” value is 4.75% [at 35.3 µM] (inactive). On the same count and under the same terms, next, `O=P(O)(O)OP(=O)(O)O`: 3.89% (inactive); `COC(=O)CCCCCCCC(=O)OC`: -4.69% (inactive). On the same count and under the same terms, under `O=S(=O)(O)CCN1CCN(CCO)CC1` stands 2.21% (inactive); under `O=S(=O)(O)c1cc(O)c2ccc(Nc3ccccc3)cc2c1`, -10.6% (inactive).

With `COc1ccc(OC)c(Cl)c1`, the “activity change, negative = inhibition” value is 1.68% (inactive). On the same count and under the same terms, next, `CC(C)NCC(O)COc1cccc2[nH]ccc12` (stereo not given): -6.02% [at 35.3 µM] (inactive); `NC(CO)C(=O)NNCc1ccc(O)c(O)c1O` (stereo not given): 1.53% [at 35.3 µM] (inactive). On the same count and under the same terms, under `CCCCNc1ccc(C(=O)OCCN(C)C)cc1` stands 0.348% [at 35.3 µM] (inactive); under `CC(C)=O`, 0.0144% (inactive). `C[C@H](N)[C@H](O)c1cccc(O)c1`: the “activity change, negative = inhibition” value is 3.1% [at 35.3 µM] (inactive).

As to `O=C1c2ccccc2C(=O)N1CCl`, the “activity change, negative = inhibition” value was 0.353% (inactive).

For the compound `CCCC/C=C/C=C\C=O`, the “activity change, negative = inhibition” value was -5.57% (inactive). `O=C(NCCN1CCOCC1)c1ccc(Cl)cc1`: the “activity change, negative = inhibition” value was 1.74% [at 35.3 µM] (inactive). On the same count and under the same terms, under `CCN(C)C(=O)Oc1cccc([C@H](C)N(C)C)c1` stands 5% [at 35.3 µM] (inactive); under `Nc1nnc(-c2cccc(Cl)c2Cl)c(N)n1`, 2.17% [at 35.3 µM] (inactive); under `CCOC(=O)/C=C/c1ccccc1`, 7.75% (inactive).

For the next assay, the target named is Cytochrome P450 3A4 (Homo sapiens) (UniProt P08684). Description: Cytochrome P450 Family 3 Subfamily A Member 4 (CYP3A4) small molecule antagonists: luciferase reporter qHTS assay (AID 1671201). Also: potency is read from the fitted curve at half-maximal effect. Particulars: P450-Glo CYP3A4 enzyme, luciferin luminescence, 1 h; series mostly up to 115 µM; activity change, negative = inhibition: at the top concentration. In a few lines: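 Compounds in DMSO were pin-transferred onto CYP3A4 enzyme-substrate mix and held 10 min at room temperature. NADPH regenerating solution started the reaction for 1 h; luciferin detection reagent stopped it, and luminescence was read after 20 min.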
Sequence of Cytochrome P450 3A4 (Homo sapiens) (P08684 whole entry, looked up): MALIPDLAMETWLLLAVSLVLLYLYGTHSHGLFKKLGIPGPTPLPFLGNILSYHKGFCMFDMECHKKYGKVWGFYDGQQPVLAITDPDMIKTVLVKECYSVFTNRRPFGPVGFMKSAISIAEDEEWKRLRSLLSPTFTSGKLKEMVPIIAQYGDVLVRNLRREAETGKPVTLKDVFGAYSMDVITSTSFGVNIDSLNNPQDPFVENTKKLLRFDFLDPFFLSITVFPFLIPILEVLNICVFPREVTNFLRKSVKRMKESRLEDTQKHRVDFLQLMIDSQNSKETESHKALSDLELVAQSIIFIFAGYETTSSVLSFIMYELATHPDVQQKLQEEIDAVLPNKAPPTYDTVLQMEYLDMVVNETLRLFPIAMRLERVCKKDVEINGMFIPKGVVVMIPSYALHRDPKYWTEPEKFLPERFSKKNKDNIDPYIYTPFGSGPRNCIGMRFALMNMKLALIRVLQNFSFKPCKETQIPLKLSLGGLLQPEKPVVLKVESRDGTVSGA
(In general: A reporter such as luciferase makes a cellular process visible.)
Take `CCO[Si](CCCS)(OCC)OCC`: the Potency is 35.6 µM (active).

Take `OC[C@H](Cc1cccc(O)c1)[C@H](CO)Cc1cccc(O)c1`: the Potency was 18.3 µM (active). Regarding `CCCCN`, the “activity change, negative = inhibition” value is -0.131% [at 52.9 µM] (inactive). For `O=C(O)c1cc(Cl)cc([N+](=O)[O-])c1Cl`, the “activity change, negative = inhibition” value was 23.6% (inactive). Same read-out and setting: under `CC(C)(C)OC(=O)c1ccc(O)cc1` stands 17.9% (inactive). The same measure, in the same setting: next, `Oc1cn2c(n1)Nc1ccc(Cl)c(Cl)c1C2`: 40.9% [at 23.6 µM] (inactive); `Cc1ccsc1/C=C/C1=NCCCN1C`: -6.81% [at 52.9 µM] (inactive); `COCCOCCOCCOCCO`: 7.16% (inactive). Same read-out and setting: under `Cc1ccc(C=O)cc1C` stands 1.11% (inactive); under `CCCCCCCCCC(C)=O`, 3.98% (inactive). With `CC(=O)NCc1c(I)c(NC(C)=O)c(I)c(C(=O)O)c1I`, the “activity change, negative = inhibition” value is 52.3% [at 52.9 µM] (inactive). As to `Cc1ccccc1OCC(O)CO` (stereo not given), the “activity change, negative = inhibition” value is 2.19% [at 52.9 µM] (inactive). Same read-out and setting: next, `CC(C)(C)c1nnc(NS(=O)(=O)c2ccc(N)cc2)s1`: -0.949% [at 52.9 µM] (inactive); `COC(=O)CCCCCCCC(=O)OC`: 43.8% (inactive); `CCOC(=O)CC(=O)c1ccccc1`: -37.4% (inactive). On the same count and under the same terms, next, `O=S(=O)(O)CCN1CCN(CCO)CC1`: 3.11% (inactive); `O=S(=O)(O)c1cc(O)c2ccc(Nc3ccccc3)cc2c1`: -7.78% (inactive).

Regarding `COc1ccc(OC)c(Cl)c1`, the “activity change, negative = inhibition” value is -11.3% (inactive). On the same count and under the same terms, under `C[C@H](N)[C@H](O)c1cccc(O)c1` stands 3.81% [at 52.9 µM] (inactive).

For the compound `O=C1c2ccccc2C(=O)N1CCl`, the “activity change, negative = inhibition” value is 12% (inactive).

Turning to `N[C@@H](COP(=O)(O)O)C(=O)O`, the activity change, negative = inhibition was 2.53% [at 23.6 µM] (inactive).

On to `CCCC/C=C/C=C\C=O`, for which the Potency was 39.9 µM (active). As to `O=C(NCCN1CCOCC1)c1ccc(Cl)cc1`, the “activity change, negative = inhibition” value is 10.3% [at 52.9 µM] (inactive). In the case of `CCN(C)C(=O)Oc1cccc([C@H](C)N(C)C)c1`, the “activity change, negative = inhibition” value is 3.22% [at 52.9 µM] (inactive). The same measure, in the same setting: under `CCOC(=O)/C=C/c1ccccc1` stands 12.9% (inactive).
